Assay results from PubChem BioAssay (Tox21).
Inconclusive results are not listed. A call without a number means that no potency is given here. A number with no mark means an inactive call. The source made the active and inactive calls. Unless noted, the call rests on the fitted dose curve; in most records, active means well fitted curve in the direction sought with a large enough effect in the repeat runs; inconclusive means weak or mixed curves; inactive means no such curve, though single readings can be large; an effect the other way counts as inactive or inconclusive.

Experiments:
[1] = qHTS assay to identify small molecule agonists of the peroxisome proliferator-activated receptor delta (PPARd) signaling pathway - cell viability counter screen (AID 743211); further: nearly all actives have a fitted effect of over 55% in size
Summary of the method: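 HEK293H PPARd-bla, 3000 cells/well; 5 h preincubation 37C/5% CO2; cpd in DMSO, 17 h 37C; B/G FRET substrate 2 h RT; CellTiter-Glo 30 min RT, luminescence.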

[2] = qHTS assay to identify small molecule antagonists of the peroxisome proliferator-activated receptor delta (PPARd) signaling pathway - cell viability counter screen (AID 743213); further: nearly all actives have a fitted effect of over 50% in size; further: potency means the concentration at half of the fitted maximal effect
Summary of the method: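 Same-well viability: cells pre-incubated 5 h, dosed with compound plus 300 nM L165041, kept 17 h at 37 C, FRET substrate 2 h RT, then CellTiter-Glo 30 min RT and luminescence.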

[3] = target: Bile acid receptor (Homo sapiens) (UniProt Q96RI1); experiment: qHTS assay to identify small molecule antagonists of the farnesoid-X-receptor (FXR) signaling pathway (AID 743217; active means well fitted inhibition curve with a large enough effect in the signal ratio in the repeat runs, not every such curve was filed as active; the % refers to the signal ratio)
Sequence of Bile acid receptor (Homo sapiens) (Q96RI1 whole entry, looked up): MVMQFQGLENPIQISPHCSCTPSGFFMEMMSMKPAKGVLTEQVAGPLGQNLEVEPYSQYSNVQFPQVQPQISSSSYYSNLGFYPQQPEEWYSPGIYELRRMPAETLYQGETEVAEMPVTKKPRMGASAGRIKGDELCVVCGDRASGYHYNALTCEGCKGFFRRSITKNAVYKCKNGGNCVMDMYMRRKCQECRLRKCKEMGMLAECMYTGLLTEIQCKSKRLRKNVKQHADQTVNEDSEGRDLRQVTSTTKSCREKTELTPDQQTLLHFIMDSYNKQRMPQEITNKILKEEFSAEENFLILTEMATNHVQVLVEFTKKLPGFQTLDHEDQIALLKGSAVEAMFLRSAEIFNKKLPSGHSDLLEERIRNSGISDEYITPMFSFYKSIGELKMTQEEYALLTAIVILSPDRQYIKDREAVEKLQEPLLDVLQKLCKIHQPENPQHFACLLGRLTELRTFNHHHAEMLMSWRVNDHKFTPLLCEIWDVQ
Summary of the method: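 FRET fluorescence after 2 h room-temperature LiveBLAzer loading gives the readout. Prior step: FXR-bla HEK 293T cells, seeded and incubated 5 h, received test compounds plus 50 uM final CDCA for 16 h at 37 °C.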

[4] = qHTS assay to identify small molecule agonists of the farnesoid-X-receptor (FXR) signaling pathway - cell viability counter screen (AID 743218); further: nearly all actives have a fitted effect of over 45% in size
Summary of the method: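 Readout: CellTiter-Glo luminescence, 30 min RT, multiplexed after the FXR-bla FRET reading. HEK 293T FXR-UAS-bla cells received compound 5 h post-plating and were incubated 16 h at 37 C.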

[5] = qHTS assay to identify small molecule antagonists of the farnesoid-X-receptor (FXR) signaling pathway - cell viability counter screen (AID 743221; active means well fitted cell-killing curve with a large enough effect in the repeat runs, not every such curve was filed as active; further: nearly all actives have a fitted effect of over 50% in size)
Summary of the method: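 Luminescence from CellTiter-Glo measures cytotoxicity in GeneBLAzer FXR-UAS-bla HEK 293T cells. Cells were exposed to compounds with 50 uM chenodeoxycholic acid (final) for 16 h at 37 C, in wells also used for the reporter readout.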

[6] = target: Vitamin D3 receptor (Homo sapiens) (UniProt P11473); experiment: qHTS assay to identify small molecule agonists of the vitamin D receptor (VDR) signaling pathway (AID 743222; calls by dose curve)
Sequence of Vitamin D3 receptor (Homo sapiens) (P11473 whole entry, looked up): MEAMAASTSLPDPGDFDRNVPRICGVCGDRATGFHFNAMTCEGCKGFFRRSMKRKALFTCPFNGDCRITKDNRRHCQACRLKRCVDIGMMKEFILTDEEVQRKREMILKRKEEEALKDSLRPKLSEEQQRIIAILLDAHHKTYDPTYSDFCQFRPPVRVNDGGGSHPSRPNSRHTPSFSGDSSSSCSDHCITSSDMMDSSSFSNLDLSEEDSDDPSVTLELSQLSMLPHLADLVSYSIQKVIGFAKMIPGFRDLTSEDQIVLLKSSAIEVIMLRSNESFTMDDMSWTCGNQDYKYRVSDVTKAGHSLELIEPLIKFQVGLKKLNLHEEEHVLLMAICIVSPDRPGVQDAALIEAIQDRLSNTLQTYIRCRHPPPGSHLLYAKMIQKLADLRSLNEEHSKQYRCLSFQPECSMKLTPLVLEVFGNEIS
Summary of the method: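 Following 4 h attachment at 37C, VDR-bla cells (2,000 per well) received DMSO-dissolved compounds or controls. After 16 h incubation, LiveBLAzer B/G FRET substrate was added and fluorescence read 2 h later at room temperature.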

[7] = target: Vitamin D3 receptor (Homo sapiens) (UniProt P11473); experiment: qHTS assay to identify small molecule antagonists of the vitamin D receptor (VDR) signaling pathway (AID 743223; active means well fitted inhibition curve with a large enough effect in the signal ratio in the repeat runs, not every such curve was filed as active; the % refers to the signal ratio)
Summary of the method: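 Antagonist mode uses 1alpha,25-dihydroxyvitamin D3 at 3 nM final as stimulus. VDR-bla cells receive compounds in DMSO, incubate 16 h at 37C, then a beta-lactamase FRET substrate for 2 h at room temperature before fluorescence measurement.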

[8] = qHTS assay to identify small molecule agonists of the vitamin D receptor (VDR) signaling pathway - cell viability counter screen (AID 743224); further: series mostly up to about 63 µM; nearly all actives have a fitted effect of over 50% in size
Summary of the method: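 In parallel with the bla FRET readout, cytotoxicity toward VDR-bla cells after 16 h compound exposure was assessed by CellTiter-Glo, with luminescence recorded after a 30 min room-temperature incubation.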

[9] = qHTS assay to identify small molecule antagonists of the vitamin D receptor (VDR) signaling pathway - cell viability counter screen (AID 743225); further: nearly all actives have a fitted effect of over 50% in size
Summary of the method: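 Read-out: CellTiter-Glo luminescence measured 30 min after reagent addition at room temperature. Cells were VDR-bla HEK 293T exposed 16 h at 37C, 5% CO2, to compound with 3 nM final calcitriol agonist.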

[10] = qHTS assay to identify small molecule agonists of the NFkB signaling pathway (AID 1159509; active means well fitted curve in the direction sought with a large enough effect in the signal ratio in the repeat runs, not every such curve was filed as active; the % refers to the signal ratio; further: series mostly up to about 61 µM)
Summary of the method: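 Beta-lactamase reporter assay run in quantitative high-throughput format on an NF-kB-responsive ME-180 line, with 5 hr compound treatment and a FRET-based blue/green fluorescence readout.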

[11] = qHTS assay to identify small molecule agonists of the NFkB signaling pathway - cell viability counter screen (AID 1159515; calls by dose curve; further: series mostly up to about 61 µM; nearly all actives have a fitted effect of over 55% in size)
Summary of the method: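 Plate 2,000 NFkB-bla ME-180 cells/well; incubate overnight. Add compounds, 5 hr at 37 C. Add FRET substrate, 1.5 hr RT. Add CellTiter-Glo, 30 min RT; read luminescence.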

[12] = qHTS assay to identify small molecule agonists of the endoplasmic reticulum stress response signaling pathway (AID 1159516; active means well fitted activation curve with a large enough effect in the signal ratio in the repeat runs, not every such curve was filed as active; the % refers to the signal ratio)
Summary of the method: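 Beta-lactamase expression from the ER stress response element in HeLa reporter cells is quantified with the LiveBLAzer B/G FRET substrate, read at 405 nm excitation after 2 hr at room temperature, following 5 hr compound treatment at 37 C.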

[13] = qHTS assay to identify small molecule agonists of the endoplasmic reticulum stress response signaling pathway - cell viability counter screen (AID 1159517; calls by dose curve)
Summary of the method: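 After overnight attachment, ESRE-bla HeLa cells were treated with Tox21 library compounds for 5 hr. CellTiter-Glo luminescence, read 30 min post-addition at room temperature, reported viability.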

[14] = qHTS assay to identify small molecule antagonists of the retinoid-related orphan receptor gamma (ROR-gamma) signaling pathway - cell viability counter screen (AID 1159520); further: nearly all actives have a fitted effect of over 50% in size
Summary of the method: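 Cytotoxicity was read from cellular ATP (CellTiter-Glo luminescence) after 16 hr at 37 C with 1 uM doxycycline induction. The inducer was added 2 hr after compound transfer to Tet-on ROR gamma CHO cells.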

[15] = target: Nuclear receptor ROR-gamma (Homo sapiens) (UniProt P51449); experiment: qHTS assay to identify small molecule antagonists of the retinoid-related orphan receptor gamma (ROR-gamma) signaling pathway (AID 1159521)
Summary of the method: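 CHO Tet-on RORγ, RORE-luc reporter. Cpd 2 h pre-incubation, then dox hyclate 1 uM final, 16 h, 37 C/5% CO2. ONE-Glo luminescence; decrease = antagonist.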

[16] = qHTS assay to identify small molecule agonists of the AP-1 signaling pathway - cell viability counter screen (AID 1159525; calls by dose curve; further: nearly all actives have a fitted effect of over 55% in size)
Summary of the method: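 Intracellular ATP by Cell Titer Glo luminescence (30 min, RT) in the same ME-180 AP-1-bla wells after the 5 h compound exposure at 37 °C. Normalised to tetra n-octyl ammonium bromide and DMSO controls.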

[17] = qHTS assay to identify small molecule agonists of the AP-1 signaling pathway (AID 1159526; calls by dose curve)
[18] = target: Peroxisome proliferator-activated receptor delta (Homo sapiens) (UniProt Q03181); experiment: qHTS assay to identify small molecule antagonists of the peroxisome proliferator-activated receptor delta (PPARd) signaling pathway (AID 743215; active means well fitted inhibition curve with a large enough effect in the signal ratio in the repeat runs, not every such curve was filed as active; the % refers to the signal ratio;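 further: cells stimulated with agonist L165041 at 300 nM final during compound exposure; series mostly up to about 62 µM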)
Sequence of Peroxisome proliferator-activated receptor delta (Homo sapiens) (Q03181 whole entry, looked up): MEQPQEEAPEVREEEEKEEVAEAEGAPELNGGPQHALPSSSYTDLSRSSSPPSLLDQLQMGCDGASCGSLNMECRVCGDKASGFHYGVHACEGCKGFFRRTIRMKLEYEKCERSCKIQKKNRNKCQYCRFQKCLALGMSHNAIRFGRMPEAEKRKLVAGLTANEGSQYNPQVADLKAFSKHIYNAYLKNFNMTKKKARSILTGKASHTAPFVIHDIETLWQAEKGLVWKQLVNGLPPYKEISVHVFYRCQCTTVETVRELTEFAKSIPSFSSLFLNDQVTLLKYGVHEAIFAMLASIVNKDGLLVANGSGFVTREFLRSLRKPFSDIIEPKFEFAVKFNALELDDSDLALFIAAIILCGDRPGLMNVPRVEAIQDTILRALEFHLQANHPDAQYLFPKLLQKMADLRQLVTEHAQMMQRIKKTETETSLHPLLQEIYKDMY
Summary of the method: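 Fluorescence from cleaved LiveBLAzer B/G FRET substrate (2 h, room temperature) reports PPARd-driven beta-lactamase in HEK293H UAS-bla cells. Cells had been treated 17 h at 37 C with compound plus 300 nM final L165041.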

[19] = target: Peroxisome proliferator-activated receptor delta (Homo sapiens) (UniProt Q03181); experiment: qHTS assay to identify small molecule agonists of the peroxisome proliferator-activated receptor delta (PPARd) signaling pathway (AID 743212; calls by dose curve;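 further: HEK293H cells with PPARd UAS beta-lactamase reporter GeneBLAzer system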)
Summary of the method: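 Steps: seed PPARd-bla HEK293H cells; incubate 5 h, 37 C, 5% CO2; add compounds in DMSO; incubate, 37 C; add LiveBLAzer B/G FRET substrate; hold 2 h at room temperature; measure fluorescence.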

[20] = target: Bile acid receptor (Homo sapiens) (UniProt Q96RI1); experiment: qHTS assay to identify small molecule agonists of the farnesoid-X-receptor (FXR) signaling pathway (AID 743220; active means well fitted activation curve with a large enough effect in the signal ratio in the repeat runs, not every such curve was filed as active; the % refers to the signal ratio)
Summary of the method: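 FXR-UAS-bla HEK 293T cells carrying a UAS-driven beta-lactamase reporter were plated for 5 h at 37C/5% CO2, then exposed to DMSO-dissolved Tox21 10K compounds for 16 h at 37C. A LiveBLAzer B/G FRET substrate was loaded for 2 h at room temperature before fluorescence reading.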

Compound	Potency [1]	Potency [2]	outcome [3]	Potency [4]	Potency [5]	outcome [6]	outcome [7]	outcome [8]	outcome [9]	outcome [10]	outcome [11]	outcome [12]	outcome [13]	Potency [14]	Potency [15]	outcome [16]	Potency [17]	outcome [18]	Potency [19]	outcome [20]
O=C(Nc1ccc2c(c1)Cc1ccccc1-2)C(F)(F)F	inactive	inactive	inactive	inactive	inactive	inactive	inactive	inactive	inactive	inactive	inactive	inactive	inactive	inactive	inactive	inactive	inactive	–	–	–
C(/C=C/C=C/Nc1ccccc1)=Nc1ccccc1	inactive	inactive	inactive	inactive	inactive	inactive	inactive	inactive	inactive	inactive	inactive	inactive	inactive	inactive	inactive	inactive	inactive	inactive	–	–
CCn1nc(Cc2ccccc2)cc1C1CCN(C[C@H]2C[C@H](N(C)[C@@H](C(=O)O)C(C)C)C[C@@H]2c2cccc(F)c2)CC1	inactive	inactive	–	inactive	inactive	–	–	inactive	–	inactive	inactive	inactive	inactive	inactive	inactive	inactive	inactive	–	–	–
C[C@H](CN1CCCC1)C(=O)c1ccc(C(F)(F)F)cc1	–	–	inactive	inactive	inactive	inactive	–	inactive	inactive	inactive	inactive	inactive	inactive	inactive	inactive	inactive	inactive	inactive	inactive	–
CC(C)CCCCCOC(=O)CS	inactive	inactive	–	inactive	inactive	–	–	inactive	inactive	inactive	inactive	inactive	inactive	inactive	inactive	inactive	inactive	–	–	–
CCc1ccc(C(=O)C(C)CN2CCCCC2)cc1 (configuration not stated)	inactive	inactive	–	–	inactive	inactive	–	inactive	inactive	inactive	inactive	inactive	inactive	inactive	inactive	inactive	inactive	inactive	–	–
Cc1c(-c2cccnc2)c2ccccc2n1CCCCC(=O)O	inactive	inactive	inactive	inactive	inactive	inactive	inactive	inactive	inactive	inactive	inactive	inactive	inactive	inactive	inactive	inactive	inactive	inactive	–	inactive
CCCCOC(=O)CC#N	inactive	57.6 µM (active)	–	inactive	inactive	inactive	–	inactive	inactive	inactive	inactive	inactive	inactive	inactive	inactive	inactive	inactive	–	–	–
COc1ccnc2c1CCCCC2S(=O)c1nc2ccccc2[nH]1 (configuration not stated)	inactive	inactive	–	inactive	inactive	inactive	inactive	inactive	inactive	inactive	inactive	inactive	inactive	inactive	inactive	inactive	inactive	–	–	–
C=CC(=O)NC(C)(C)C	inactive	inactive	inactive	–	inactive	inactive	inactive	inactive	inactive	inactive	inactive	inactive	inactive	inactive	inactive	inactive	inactive	–	–	inactive
CC(=O)Oc1cccc2c1C(=O)c1c(OC(C)=O)cc(C(=O)O)cc1C2=O	inactive	inactive	–	–	–	–	–	inactive	inactive	inactive	inactive	inactive	inactive	inactive	inactive	inactive	inactive	–	–	–
COc1ccc(C(=O)Nc2ccccc2)cc1[N+](=O)[O-]	inactive	–	inactive	inactive	inactive	–	–	inactive	inactive	inactive	inactive	inactive	inactive	inactive	inactive	inactive	inactive	–	–	–
CCCC1CCOC(C)S1 (configuration not stated)	inactive	4.9 µM (active)	–	inactive	inactive	inactive	inactive	inactive	inactive	inactive	inactive	inactive	inactive	inactive	inactive	inactive	inactive	–	–	–
